Experimental findings from ChEMBL document CHEMBL1201862, “PubChem BioAssay data set” (2004) are described below.

Out of some 58,000 sequences screened, about 3,400 (5.9%) were called active. No stated cut-off is given here; in the data, active = GI50 up to about 1.1 µM and inactive = higher. These entries were drawn from the full list. Entries with a potency or affinity are not part of this list.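 Tested at 5 concentrations; 48 h exposure; 96-well plates; endpoints linearly interpolated, else capped at highest concentration. At the GI50, growth is halved.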

The assay has as its system A549. Description: NCI tumour cell line growth inhibition, 48 h.
“[Bis(aminomethyl)ethylmethylsilane]tetrachloroplatinum(IV), CHEMBL2146192” came in with a GI50 of 2.57 µM.
Then “[Bis(aminomethyl)tetramethylenesilane]dichloropaltinum(II), CHEMBL2146205”, with 27 µM.
The result for “mu-(1,7-nanodiamine-N,N')bis-(cis-aminedichloroplatimum (II)), CHEMBL2146215” reads 38.7 µM; that for “[Bis(aminomethyl)dimethylsilane]tetrachloroplatinum(IV), CHEMBL2146190”, 4.91 µM; that for “[Bis(aminomethyl)diethylsilane]tetrachloroplatinum(IV), CHEMBL2146203”, 6.84 µM.
Substance CISPLATIN, CHEMBL11359 registered a GI50 of 3.08 µM.
The result for “[Bis(aminomethyl)dimethylsilane]dichloroplatinum (II), CHEMBL2146201” reads 17.4 µM; that for “cis-Bis[[(trimethylsilyl)methyl]amino]tetrachloroplatinum(IV), CHEMBL2146191”, 15.6 µM.
The substance “[Bis(aminomethyl)tetramethylenesilane]tetrachloropaltinum(IV), CHEMBL2146189” yielded a GI50 of 8.34 µM.
The substance “[Bis(aminomethyl)pentamethylenesilane]dichloropaltinum(II), CHEMBL2146202” had a GI50 of 2.08 µM.
As to “[Bis(aminomethyl)pentamethylenesilane]tetrachloropaltinum(IV), CHEMBL2146204”, the GI50 worked out at 2.02 µM.
